{"source": "the supplement of paper PMC9262897", "about": "“Low-cost anti-mycobacterial drug discovery using engineered E. coli” (Nature Communications, 2022)", "system": "E. coli TESEC Mtb Alr", "assay": "growth (OD600 after 10 h); higher = more growth (less inhibition)", "conditions": "compound 0.1 mM", "experimental": "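TESEC Mtb Alr E. coli, or the Alr+ wild-type control, in 384-well plates with Prestwick library compounds at 0.1 mM and 1% DMSO, across arabinose induction levels of 1E3 to 1E7 nM. Growth is read as OD600 after 10 h at 37 °C in triplicate biological replicates.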", "key": {"[1]": {"conditions": "arabinose 1000 nM, raw OD600 reference: median of DMSO wells 0.294, cell-free background 0.041"}, "[2]": {"conditions": "arabinose 10000 nM, raw OD600 reference: median of DMSO wells 0.264, cell-free background 0.041"}, "[3]": {"conditions": "arabinose 100000 nM, raw OD600 reference: median of DMSO wells 0.201, cell-free background 0.041"}, "[4]": {"conditions": "arabinose 1000000 nM, raw OD600 reference: median of DMSO wells 0.193, cell-free background 0.041"}, "[5]": {"conditions": "arabinose 10000000 nM, raw OD600 reference: median of DMSO wells 0.146, cell-free background 0.041"}}, "note": "Where a name gives a salt, the structure may show the parent alone. ± gives the standard deviation of the averaged measurements.", "data": [{"smiles": "CSc1ccc2c(c1)C(N1CCN(C)CC1)Cc1ccccc1S2", "note": "(stereo not given) [Methiothepin maleate]", "values": [{"measurement": "growth", "setting": "[1]", "value": "0.0412 ± 0.0021"}, {"measurement": "growth", "setting": "[2]", "value": "0.0394 ± 0.00042"}, {"measurement": "growth", "setting": "[3]", "value": "0.04073 ± 0.00025"}, {"measurement": "growth", "setting": "[4]", "value": "0.03917 ± 5.8e-05"}, {"measurement": "growth", "setting": "[5]", "value": "0.0411 ± 0.0013"}]}, {"smiles": "CN1CCN(C2=Nc3ccccc3Oc3ccc(Cl)cc32)CC1", "note": "[Loxapine succinate]", "values": [{"measurement": "growth", "setting": "[1]", "value": "0.182 ± 0.0068"}, {"measurement": "growth", "setting": "[2]", "value": "0.194 ± 0.0033"}, {"measurement": "growth", "setting": "[3]", "value": "0.189 ± 0.0039"}, {"measurement": "growth", "setting": "[4]", "value": "0.12 ± 0.0061"}, {"measurement": "growth", "setting": "[5]", "value": "0.158 ± 0.0041"}]}, {"smiles": "C[N+]1(C)CCC(OC(=O)C(O)(c2ccccc2)C2CCCC2)C1", "note": "(stereo not given) [Glycopyrrolate]", "values": [{"measurement": "growth", "setting": "[1]", "value": "0.301 ± 0.0095"}, {"measurement": "growth", "setting": "[2]", "value": "0.267 ± 0.0065"}, {"measurement": "growth", "setting": "[3]", "value": "0.185 ± 0.021"}, {"measurement": "growth", "setting": "[4]", "value": "0.1866 ± 0.001"}, {"measurement": "growth", "setting": "[5]", "value": "0.138 ± 0.0078"}]}, {"smiles": "C[C@H](N[C@@H](CCc1ccccc1)C(=O)O)C(=O)N1CCC[C@H]1C(=O)O", "note": "[Enalaprilat dihydrate]", "values": [{"measurement": "growth", "setting": "[1]", "value": "0.2913 ± 0.0017"}, {"measurement": "growth", "setting": "[2]", "value": "0.285 ± 0.011"}, {"measurement": "growth", "setting": "[3]", "value": "0.198 ± 0.019"}, {"measurement": "growth", "setting": "[4]", "value": "0.208 ± 0.01"}, {"measurement": "growth", "setting": "[5]", "value": "0.1379 ± 0.0012"}]}, {"smiles": "CCN(CC)CCNC(=O)c1cc(Cl)c(N)cc1OC", "note": "[Metoclopramide monohydrochloride]", "values": [{"measurement": "growth", "setting": "[1]", "value": "0.278 ± 0.016"}, {"measurement": "growth", "setting": "[2]", "value": "0.252 ± 0.017"}, {"measurement": "growth", "setting": "[3]", "value": "0.195 ± 0.015"}, {"measurement": "growth", "setting": "[4]", "value": "0.179 ± 0.0077"}, {"measurement": "growth", "setting": "[5]", "value": "0.144 ± 0.0028"}]}, {"smiles": "CCCNCC(O)COc1ccccc1C(=O)CCc1ccccc1", "note": "(stereo not given) [Propafenone hydrochloride]", "values": [{"measurement": "growth", "setting": "[1]", "value": "0.241 ± 0.019"}, {"measurement": "growth", "setting": "[2]", "value": "0.281 ± 0.012"}, {"measurement": "growth", "setting": "[3]", "value": "0.176 ± 0.015"}, {"measurement": "growth", "setting": "[4]", "value": "0.124 ± 0.0027"}, {"measurement": "growth", "setting": "[5]", "value": "0.155 ± 0.006"}]}, {"smiles": "CCSc1ccc2c(c1)N(CCCN1CCN(C)CC1)c1ccccc1S2", "note": "[Thiethylperazine dimalate]", "values": [{"measurement": "growth", "setting": "[1]", "value": "0.0413 ± 0.0013"}, {"measurement": "growth", "setting": "[2]", "value": "0.0405 ± 0.0005"}, {"measurement": "growth", "setting": "[3]", "value": "0.0425 ± 0.002"}, {"measurement": "growth", "setting": "[4]", "value": "0.03993 ± 0.00021"}, {"measurement": "growth", "setting": "[5]", "value": "0.0411 ± 0.00055"}]}, {"smiles": "CC(NCCc1ccc(O)cc1)C(O)c1ccc(O)cc1", "note": "(stereo not given) [Ritodrine hydrochloride]", "values": [{"measurement": "growth", "setting": "[1]", "value": "0.313 ± 0.011"}, {"measurement": "growth", "setting": "[2]", "value": "0.2537 ± 0.0014"}, {"measurement": "growth", "setting": "[3]", "value": "0.21 ± 0.032"}, {"measurement": "growth", "setting": "[4]", "value": "0.176 ± 0.0022"}, {"measurement": "growth", "setting": "[5]", "value": "0.144 ± 0.0063"}]}]}
